Experimental data taken from PubChem BioAssay (NCI).
The panel holds about 83,000 compounds, 20% with a hit somewhere; the sample as a whole holds those more often.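 A percent growth of 40 corresponds to 60% growth inhibition; 0 means no net growth; -100 means all cells died. Active threshold: below 10.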 Activity calls are given as the source filed them.

These compounds were tested on MDA-MB-468 breast (assay: NCI-60 one-dose screen, 48 h (100 = growth as untreated, 0 = no growth, -100 = all killed)). Conditions: 10 µM unless noted.

**Q.** Which growth does the source give for N#Cc1ncc(-c2ccc(C(F)(F)F)cc2)c(NC2CCCCCC2)n1 here?
**A.** Its growth is -8.28% (active).

**Q.** For CCOC(=O)c1nc2c3ccccc3ccn2c1C(=O)OC, which growth is on record?
**A.** The growth was 92.1% (inactive).

**Q.** With COc1cc(C2=NN(C(C)=O)C(c3cccc(Nc4ccnc5cc(C(F)(F)F)ccc45)c3)C2)cc(OC)c1OC (stereo not given) as the compound, how does the growth read?
**A.** Its growth is 50.5% (inactive).

**Q.** With O=c1c(-c2nc3ccccc3[nH]2)cc2ccccc2n1Cc1cn(Cc2ccc(F)cc2)nn1 as the compound, how does the growth read?
**A.** Its growth is 4.78% (active).

**Q.** Which growth does the source give for COc1cc(/C=C/C(=O)c2ccc(Cl)cc2)ccc1OS(=O)(=O)c1ccc(C)cc1 here?
**A.** The growth was 99.7% (inactive).

**Q.** Cc1cc(C)cc(C(=O)Nc2cccc(C#Cc3cccc4[nH]nc(N)c34)c2)c1 was tested. Which growth did it give?
**A.** The growth was 43% (inactive).

**Q.** With CC(=O)n1cc([C@H]2CC[C@H](c3cn(C(C)=O)c4ccccc34)c3c2[nH]c2ccccc32)c2ccccc21 as the compound, how does the growth read?
**A.** The growth was 92.9% (inactive).

**Q.** With COc1cc(C2=N/C(=C\c3cc4ccccc4nc3Oc3ccccc3)C(=O)N2C(=N)N)cc(OC)c1OC as the compound, how does the growth read?
**A.** The growth was 67.9% (inactive).

**Q.** For CCOC(=O)c1cc(C(=O)c2ccc(F)cc2F)n2ccccc12, which growth is on record?
**A.** The growth was 102% (inactive).

**Q.** How did the growth turn out when CCCCNC(=O)Oc1ccc(/C(=C(/C)Cc2ccc(OC)cc2)c2ccc(OCCN3CCCCC3)cc2)cc1 was run?
**A.** Its growth is 60.1% (inactive).

**Q.** Which growth does the source give for CC(C)(C)c1ccc(C(O)CCCN2CCC(C(O)(c3ccccc3)c3ccccc3)CC2)cc1 (stereo not given) here?
**A.** The growth was -97.1% (active).

**Q.** Which growth does the source give for O=C(Nc1ccc(Nc2ccncc2)cc1)c1ccc(Nc2ccnc3ccc([N+](=O)[O-])cc23)cc1[N+](=O)[O-] here?
**A.** Its growth is 21.7% (inactive).

**Q.** For CN(C)CC(=O)Nc1nc(-c2cccc(NS(=O)(=O)c3cccc4c(N(C)C)cccc34)c2)cs1, which growth is on record?
**A.** Its growth is 62% (inactive).

**Q.** How did the growth turn out when COc1cc(OC)cc(C2C3=C(COC3=O)Nc3cc(OC)ccc32)c1 (stereo not given) was run?
**A.** The growth was -8.19% (active).

**Q.** Which growth does the source give for Nc1ccc(N)c([N+](=O)[O-])c1 here?
**A.** Its growth is 88% (inactive).
